Screening results from PubChem BioAssay.
The sample as a whole holds a higher share of hits than the screen did.
Pf Dd2 inh: qHTS Primary assay for Inhibitors of Plasmodium falciparum Dd2 growth in vitro. P. falciparum Dd2 growth, SYBR Green, 72 h. Potency, µM (doses to about 28.9 µM), hits mostly inhibitors. hit rate 4.3% among 120,000. AID 1347417, 2020; active = well fitted inhibition curve with a large enough effect; also: nearly all actives have a fitted effect of over 65% in size
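Readout: SYBR Green fluorescence, 485 nm excitation, 535 nm emission, after ~16 h lysis at 37C. Before that, Dd2-infected red cells (2.5% hematocrit) grew 72 h with compound, 29 uM top final concentration.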
A number is an active result; - = inactive; [ ] = dose if it differs, or a comment.

SMILES | Pf Dd2 inh
COc1cc(CN2CCN(Cc3ccc(-n4cccn4)cc3C)CC2CCO)cc(OC)c1 (configuration not stated) | -
Cc1cccc(C(=O)N2CCc3cc(CNC(=O)c4ccc(Br)o4)ccc32)c1 | 1.3µM
O=C(NC1CC1)c1ccccc1OC1CN(Cc2cccc(F)c2)C1 | -
CCNC(=O)NCC1c2cc(OC)c(OC)cc2CCN1C(=O)Nc1ccc(C)cc1 (configuration not stated) | -
CC(C)Oc1ccc(C(=O)N2CCN(CCc3ccccn3)CC2)cc1 | -
COc1ccc(C2=CC(c3ccccc3F)n3ncc(C(=O)Nc4ccc(C)cc4)c3N2)cc1 (configuration not stated) | 7.94µM
COc1ccc(S(=O)(=O)N2CCC(C(=O)Nc3ccc(Oc4ccccc4)cc3)CC2)cc1 | -
CCOc1ccccc1C(=O)Nc1ccc2nc(N(CC)CC)cc(C)c2c1 | -
COc1cccc(-n2c(SCC(=O)c3ccccc3)nc3c([nH]c4ccccc43)c2=O)c1 | -
COc1ccc(-c2noc([C@@H](C)NCc3ccccc3)c2C(=O)O)cc1 | -
CC(=O)N1CCC([C@@H]2CN(C(=O)CCCc3ccccc3)C[C@H]2CO)CC1 | -
CCCCOc1ccc(C(=O)N2CCN(CCc3ccccn3)CC2)cc1 | -
C[C@H]1CCCN1C(=O)c1nnc(COc2ccccc2)n1-c1ccccc1 | -
COc1cc(NC(=O)c2cc(C)nc3c2c(C)nn3-c2ccccc2Cl)cc(OC)c1 | -
Cn1cc(Cl)cc1C(=O)N1CC[C@@]2(O)CCN(C(=O)C3CCC3)C[C@H]2C1 | -
CC(C)N1CCN(C(=O)CCC[C@@H]2[C@H]3CCCN4CCC[C@@H](CN2C(=O)c2ccccc2)[C@@H]34)CC1 | -
Cc1ccc(N2C(=O)CSC23CCN(C(=O)C2CC2)CC3)cc1 | -
CCOC(=O)c1cccc(NC(=O)CCn2nc(C)c3c(C)n(-c4ccccc4)nc3c2=O)c1 | 2.5µM
CC1=C[C@@H](CNC2CCOCC2)[C@H](C(C)C)C[C@H]1Cc1nc2ccccc2[nH]1 | -
Clc1ccc(CNc2nc3ccccc3c3nc(-c4cccnc4)nn23)cc1 | -
COc1ccc(NC(=O)CN2C(=O)NC3(CCC(C(C)(C)C)CC3)C2=O)c(OC)c1 (configuration not stated) | -
CCc1nc(-c2c3n(c(=O)n(Cc4cccc(C#N)c4)c2=O)CCCC3)no1 | -
COc1cccc(C(=O)N2CCC[C@H]2c2nc(-c3ccc(C)cc3)no2)c1 | -
O=C1NC2(CCN(C(=O)Cc3ccccc3)C2)Oc2ccccc21 (configuration not stated) | -
CCOC(=O)c1c(NC(=O)c2cc3ccccc3c(=O)o2)sc2c1CCC(C)C2 (configuration not stated) | -
SMILES | Pf Dd2 inh
O=C(c1ccc(Cl)cc1)N1CCC2(CC1)OCC(C(=O)N1CCCC1)N2C(=O)c1ccccc1 (configuration not stated) | -
Cc1cc(C)cc(Nc2cc(C(=O)NCCCN(C)C3CCCCC3)c3ccccc3n2)c1 | 6.31µM
C[C@]1(CO)[C@H]2Cc3sc(NC(=O)c4ccc(F)cc4)nc3[C@@H](CC(=O)N3CCOCC3)[C@]2(C)CC[C@H]1O | 10µM
Cc1cc(C(=O)N2CCN(c3cccc(Cl)c3)CC2)c2c(C)nn(-c3ccccc3Cl)c2n1 | 11µM
CCOc1ccccc1NC(=O)Cc1csc(COc2cccc(C)c2)n1 | 11µM
Cn1nccc1CN1CCn2c(nnc2-c2cccnc2)C1 | -
CCCNC(=O)NCCn1c(C)cnc1-c1ccncc1 | -
Fc1ccc(CCC2CCCN(Cc3nccs3)C2)cc1F (configuration not stated) | -
CCc1ccc(Oc2nc3c(C)cccn3c(=O)c2/C=C(\C#N)c2nc3ccccc3s2)cc1 | -
O=C(C1CCCCC1)N1CCCC(c2noc(COc3ccccc3)n2)C1 (configuration not stated) | -
CCOc1ccccc1N1CCN(C(=O)CCn2ccn3nc4c(c3c2=O)CCCC4)CC1 | -
COCCOCC(=O)N1CCC(N2C(=O)CCC2C(=O)NCc2ccccc2)CC1 (configuration not stated) | -
O=C(NC1CCCC1)N1CCCN(c2nc3ncccc3o2)CC1 | -
CC(=O)N1CCc2nc(C(C)C)nc(-c3ccc(O)cc3)c2CC1 | -
Cc1ccc(CNC(=O)c2nnn(Cc3ccc(F)cc3)c2N)cc1 | 3.2µM
Cc1ccc(NC(=O)Nc2csc3c2CCCC3)c(C)c1 | -[5.79 µM]
COc1ccc(-c2nc(C)nc3c2CCN(Cc2cc(C)on2)CC3)cc1 | -
Cc1cc(C(=O)NCC2(COc3ccc(S(C)(=O)=O)cc3)C[C@@H](O)[C@@H](O)C2)no1 (some centres not stated) | -
CN(Cc1cccnc1)c1nc2c(c(=O)[nH]1)CCN(Cc1ccc(Cl)c(F)c1)CC2 | -[5.79 µM]
O=C1CCCCC(C(=O)NCc2ccco2)N1 (configuration not stated) | -
Cc1cccc(-c2nc3c4ccccc4nc(NCc4ccc(F)cc4)n3n2)c1 | -
COc1cccc(C(=O)N2CCC(c3nc(C4CCOC4)no3)CC2)c1 (configuration not stated) | -
O=C(Nc1ccc2c(N3CCCCC3)ncnc2c1)c1ccccc1C(F)(F)F | 11.2µM
FC(F)(F)c1ccc(-c2noc(-c3ncn4c3COC(c3ccccc3Cl)C4)n2)cc1 (configuration not stated) | -
COc1ccc2[nH]c3c(c2c1)CCNC31CCN(S(=O)(=O)c2cccnc2)CC1 | -
SMILES | Pf Dd2 inh
COCc1noc([C@@H]2CN(C(=O)CC3=CCCCC3)C[C@H]2CO)n1 | -
Cn1nc(C2CCNC2)c2c(C(=O)NCc3ccc(F)cc3)cc(C3CC3)nc21 (configuration not stated) | -
CS(=O)(=O)N(C1CC1)C1CCOC2(CCN(C(=O)CCCc3ccccc3)CC2)C1 (configuration not stated) | -
CNC(=O)c1cc(-c2ccc(N3CCOCC3)cc2)cc2c1OCCN2Cc1cccnc1 | 10µM
C[C@H]1[C@@H]2[C@@H](O)C([C@H](C)C(=O)NCc3ccccc3)CC[C@@]2(C)CC[C@@H]1NC(=O)c1ccccc1 (some centres not stated) | -
CN1C(=O)C2(SCC(=O)N2c2cccc(C(F)(F)F)c2)c2ccccc21 (configuration not stated) | -
O=C(Cn1c(=O)n(Cc2ccc(C(=O)NCc3ccccc3Cl)cc2)c(=O)c2ccccc21)Nc1ccc(F)c(Cl)c1 | 10µM
CCn1cc2nc(SCc3cccc(C(F)(F)F)c3)n(Cc3ccc(C)cc3)c(=O)c2n1 | 10µM
CS(=O)(=O)c1ccc(CN2C[C@@H]3OCC(=O)N(c4ccccc4)[C@@H]3C2)cc1 | -
Cn1nc(C2CCN([S+](=O)([O-])c3cccc(C(F)(F)F)c3)CC2)[nH]c1=O | -
COc1ccc(F)c(CN2CCCC3(CCN(c4cc(C)nc(N)n4)C3)C2)c1 (configuration not stated) | 3.98µM
Cc1cccc(NC(=O)Nc2ccc(C)n(CC(=O)NCCN3CCCCC3)c2=O)c1 | -
